Experimental data from ChEMBL document CHEMBL4513216, “Probing the Open Global Health Chemical Diversity Library for Multistage-Active Starting Points for Next-Generation Antimalarials” (ACS Infect Dis, 2020).
In all, about 69,000 compounds went through this assay and about 8,600 (12%) showed an effect of 50% or more. Only a selection was taken, and strong results are over-represented in it overall.

system: Plasmodium berghei; experiment: Screen against P. berghei liver stage (PbLuc), transformed with Luciferase, at 10uM; type: functional, HepG2; conditions: tested at 10 uM

| SMILES | INHIBITION [%] |
| --- | --- |
| CC(c1ccccn1)N(C)Cc1cccc(C(=O)Nc2nccn2C)c1 (configuration not stated) | 9.57 |
| COCCN(Cc1ccccc1C)c1nc(C)nc2oc(C)nc12 | 74 |
| COc1ccc(C(=O)NS(=O)(=O)c2cccc(C#N)c2)cc1 | 15.5 |
| CC(=O)c1cc(C(=O)N2Cc3ccccc3OC3(CCOCC3)C2)cs1 | -26.2 |
| Cc1ccc2c(c1)CCC2NCc1c(C)nn(C)c1N1CCOCC1 (configuration not stated) | 33.8 |
| CCN(CC1CCOC1)C(=O)c1cn2ccc(C)cc2n1 (configuration not stated) | 30.5 |
| COc1cc(S(=O)(=O)N2CCc3cc(Br)ccc32)cc(C(=O)O)c1OC | 62.6 |
| Cc1nn(C)c(C)c1-c1ccc(=O)n(C(C)C(=O)NC2CCCCC2)n1 (configuration not stated) | 47.6 |
| COc1ccccc1CCC(=O)N1CCCC(OCc2cccnc2)C1 (configuration not stated) | 25.8 |
| CN(Cc1cn2c(n1)CN(C1CCOCC1)CC2)Cc1ccco1 | 56.7 |
| COCc1nc(CNc2cc(C)on2)cs1 | 51.7 |
| Cc1cc(C(=O)N2CCCN(c3nccs3)CC2)c(C)n1C(C)C | -26.3 |
| O=C(Cc1n[nH]c2ccccc12)N1CCCC1Cn1cccn1 (configuration not stated) | 24 |
| O=C(c1cn(-c2ccccc2)nn1)N1CCOCC(O)C1 (configuration not stated) | -28.1 |
| COc1ccc(-c2nnc(SCC(=O)NCC(C)C)[nH]2)c(OC)c1 | -30.8 |
| CCCn1cc(C(=O)N2CCCC(Cc3nccs3)C2)cn1 (configuration not stated) | 17.4 |
| CCNC(=O)[C@@H]1C[C@@H](N)CN1Cc1ccc(-c2ccccc2C#N)o1 | 23.9 |
| O=C(NC1CC1)[C@@H]1CCO[C@@H]2CCN(Cc3ccco3)C[C@H]21 | 18.3 |
| CCS(=O)(=O)N1CCCC2(CCCN2C(=O)c2cscn2)C1 (configuration not stated) | 4.02 |

| SMILES | INHIBITION [%] |
| --- | --- |
| CCn1nc(CNC(=O)C2CCCN(CC(N)=O)C2)c2ccccc21 (configuration not stated) | 67.2 |
| Cc1oc(-c2nc(C#N)c(NCC(C)C)o2)cc1S(=O)(=O)N1CCCC1 | 22.6 |
| Cn1cc(CN2CC[C@H]3C[C@H](c4nc(C5CC5)cs4)O[C@@H]3C2)cn1 | 41.8 |
| Cc1cc(C)nc(C2CCN(C3CCOCC3)C2)n1 (configuration not stated) | -10.4 |
| CCC[C@@H]1CN(Cc2ccc(C(F)(F)F)nc2)C[C@H]1C(=O)O | 37.2 |
| CC(C)CN1CC(c2nc(-c3ccsc3)c[nH]2)CC1=O (configuration not stated) | 53.3 |
| COc1ccccc1OC1CN(C(=O)c2c(C)nc3ccc(C)cn23)C1 | 86.8 |
| CC(=O)Nc1nc(C2CCN(C(=O)c3cccnc3)CC2)cs1 | 60.8 |
| C[C@H](C(=O)N1Cc2ccccc2CC2(CCCN2C)C1)c1ccccc1 (some centres not stated) | 51.6 |
| CC(C)C1CCCN1CCCc1nc(-c2cccs2)no1 (configuration not stated) | -4.94 |
| Cc1noc(C)c1C(=O)NCc1ccc(N2CCC(C)CC2)nc1 | 74.9 |
| CC(=O)Nc1nc(C(=O)NC(C)c2ccc(F)c(F)c2)cs1 (configuration not stated) | -31.8 |
| NC(=O)c1cccnc1N1CCN(c2ncnc3c2CCNC3)CC1 | 31.7 |
| Cc1csc(C2(NCC(O)COC(C)C)CCCC2)n1 (configuration not stated) | 9.41 |
| Cc1nc(N2CCOCC2)ncc1-c1cc(O)nc(N2CCCC2)n1 | -27.1 |
| CCc1noc(CN2CCCC2c2noc(C3CC3)n2)n1 (configuration not stated) | 27.4 |
| Cc1ccc(CN2CCC3(CC2)CN(c2cnn(C)c2)C(=O)CO3)o1 | -2.17 |
| Cn1cc(CN2CC[C@@H]3[C@@H](CO[C@H]3CNC(=O)c3ccco3)C2)cn1 | -16.9 |
